Laboratory results taken from the supplement of paper PMC12669032.
A number with no mark means an inactive call.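 The calls were made as follows: active = AUC reduced over 20% with Padj below 0.05 in at least 2 of 3 replicates; inactive = otherwise.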

Tests used:
Assay in all cases: growth AUC relative to DMSO control (median of replicates) (fraction); higher = more growth (less inhibition), active = hit call of the paper
Conditions in all cases: 20 µM; 24 h
[1] = tested on: Akkermansia muciniphila
In short: (§1)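 In round-bottom 96-well plates sealed with pierced gas-permeable seals, gut bacterial monocultures in mGAM were grown anaerobically at 37 °C from OD600 0.05 with 20 µM compound (1% DMSO). OD600 readings were taken hourly for 24 h, and the minimum OD was set to 0. Area under the growth curve was then normalised to the plate median of solvent-only wells, or to row and column medians on the industrial chemical plate. The value given is the median of three biological replicates grown on separate days.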

[2] = tested on: Bacteroides caccae
In short: as §1

[3] = tested on: Bacteroides clarus
In short: as §1

[4] = tested on: Bacteroides dorei
In short: as §1

[5] = tested on: Bacteroides stercoris
In short: as §1

[6] = tested on: Bacteroides thetaiotaomicron
In short: as §1

[7] = tested on: Bacteroides uniformis
In short: as §1

[8] = tested on: Bifidobacterium longum subsp. longum
In short: as §1

[9] = tested on: Clostridium difficile
In short: as §1

[10] = tested on: Collinsella aerofaciens
In short: as §1

[11] = tested on: Coprococcus comes
In short: as §1

[12] = tested on: Escherichia coli ED1a
In short: as §1

[13] = tested on: Escherichia coli IAI1
In short: as §1

[14] = tested on: Eubacterium rectale
In short: as §1

[15] = tested on: Fusobacterium nucleatum subsp. animalis
In short: as §1

[16] = tested on: Lactobacillus gasseri
In short: as §1

[17] = tested on: Lactobacillus paracasei
In short: as §1

[18] = tested on: Odoribacter splanchnicus
In short: as §1

[19] = tested on: Parabacteroides distasonis
In short: as §1

[20] = tested on: Parabacteroides merdae
In short: as §1

| Structure (SMILES) | growth AUC [1] | growth AUC [2] | growth AUC [3] | growth AUC [4] | growth AUC [5] | growth AUC [6] | growth AUC [7] | growth AUC [8] | growth AUC [9] | growth AUC [10] | growth AUC [11] | growth AUC [12] | growth AUC [13] | growth AUC [14] | growth AUC [15] | growth AUC [16] | growth AUC [17] | growth AUC [18] | growth AUC [19] | growth AUC [20] |
| --- | --- | --- | --- | --- | --- | --- | --- | --- | --- | --- | --- | --- | --- | --- | --- | --- | --- | --- | --- | --- |
| Nc1nc(N)[nH]c(=O)n1 | 1.05 | 1.02 | 0.994 | 1.04 | 1 | 1.01 | 1.01 | 1.02 | 1 | 1.1 | 1.02 | 1.02 | 1.03 | 0.978 | 0.964 | 0.982 | 1.04 | 0.956 | 1.05 | 1.01 |
| CCOC1Oc2ccc(OS(C)(=O)=O)cc2C1(C)C (stereo not given) | 1.03 | 0.907 | 0.978 | 0.889 | 0.897 | 0.987 | 0.993 | 1.01 | 0.99 | 0.916 | 0.943 | 0.949 | 0.964 | 1.16 | 0.903 | 0.891 | 0.98 | 1.15 | 0.879 | 0.927 |
| COCC(C)N(C(=O)CCl)c1c(C)csc1C (stereo not given) | 1.35 | 1.03 | 1.01 | 0.929 | 1.04 | 0.973 | 0.93 | 0.841 | 0.847 | 0.922 | 1.02 | 0.976 | 0.993 | 1.16 | 0.825 | 0.806 | 1.01 | 0.822 | 0.683 (active) | 1 |
| CCOC(=O)C(O)(c1ccc(Cl)cc1)c1ccc(Cl)cc1 | 0.996 | 0.872 | 0.78 (active) | 0.951 | 0.376 (active) | 0.874 | 0.991 | 0.997 | 1.04 | 0.978 | 0.953 | 1.03 | 0.968 | 1.02 | 0.879 | 1.03 | 0.979 | 0.992 | 0.823 | 0.92 |
| Cc1cc(C2CC2)nc(Nc2ccccc2)n1 | 0.934 | 0.979 | 0.939 | 0.916 | 0.756 | 0.903 | 0.981 | 1.04 | 0.959 | 0.953 | 1.04 | 0.984 | 0.962 | 1.05 | 1.03 | 0.982 | 0.969 | 1.04 | 1.01 | 0.894 |
| CCS(=O)(=O)Cc1ccccc1OC(=O)NC | 1.05 | 0.949 | 1 | 0.994 | 1.1 | 0.971 | 0.995 | 1.01 | 0.977 | 1.05 | 0.996 | 1 | 1 | 1.07 | 1.03 | 0.958 | 1.02 | 1 | 0.98 | 0.983 |
| [CH3][Hg][Cl] | 0.749 | 0.912 | 0.837 | 0.96 | 0.903 | 0.679 (active) | 0.77 (active) | 0.868 | 0.902 | 1.01 | 0.816 | 1.04 | 1.06 | 0.872 | 0.956 | 0.99 | 1.04 | 0.684 (active) | 0.918 | 0.892 |
| CC(C)Nc1nc(Cl)nc(NC(C)C)n1 | 0.954 | 0.825 | 0.989 | 0.965 | 1.14 | 0.96 | 1.02 | 1.07 | 0.986 | 0.961 | 0.958 | 1.03 | 0.978 | 1.07 | 1.04 | 0.983 | 1.06 | 0.797 | 1.02 | 0.968 |
| COc1ccc(/C(=C/C(=O)N2CCOCC2)c2ccc(Cl)cc2)cc1OC | 1.1 | 0.962 | 1 | 0.93 | 1.33 | 0.978 | 0.954 | 1.04 | 0.932 | 0.93 | 0.985 | 1.01 | 1.02 | 1.12 | 1.06 | 0.961 | 1.06 | 0.823 | 0.993 | 0.993 |
| CCOP(=S)(OCC)Oc1cnc2ccccc2n1 | 0.881 | 0.925 | 0.94 | 0.993 | 0.934 | 0.895 | 0.867 | 0.987 | 0.988 | 0.992 | 0.989 | 0.977 | 0.977 | 0.91 | 0.995 | 0.966 | 1.01 | 1.01 | 0.589 (active) | 0.947 |
| CCN(CC)c1c([N+](=O)[O-])cc(C(F)(F)F)c(N)c1[N+](=O)[O-] | 0.987 | 0.94 | 0.977 | 0.956 | 1.09 | 0.88 | 0.972 | 0.913 | 1 | 1 | 0.982 | 1.05 | 1.02 | 0.977 | 1.06 | 1.04 | 1.06 | 0.955 | 0.897 | 0.928 |
| Cc1cccc(C)c1N(Cn1cccn1)C(=O)CCl | 1.02 | 0.829 | 0.997 | 0.974 | 1.01 | 0.987 | 0.969 | 1.07 | 1.01 | 0.952 | 0.992 | 0.976 | 0.952 | 1.09 | 1.1 | 0.928 | 0.997 | 1.06 | 1.01 | 0.963 |
| COP(=O)(OC)OC1=C(Cl)C2C=CCC12 (stereo not given) | 1.03 | 0.928 | 0.995 | 1 | 1.42 | 1.02 | 1.02 | 1.01 | 1 | 0.964 | 0.999 | 0.968 | 1.03 | 1.01 | 1.04 | 0.957 | 1.02 | 0.892 | 0.975 | 1.03 |
| ClC1=C(Cl)C2(Cl)C3COCC3C1(Cl)C2(Cl)Cl (stereo not given) | 0.531 (active) | 0.91 | 1.11 | 0.925 | 1.05 | 0.871 | 0.916 | 0.918 | 0.966 | 1.02 | 0.912 | 1 | 1.03 | 0.992 | 1.12 | 1.01 | 0.94 | 0.99 | 0.987 | 1.02 |
| CC1(C)[C@H](/C=C(\Cl)C(F)(F)F)[C@@H]1C(=O)O[C@@H](C#N)c1cccc(Oc2ccccc2)c1 | 1.14 | 0.983 | 0.994 | 0.972 | 0.971 | 0.997 | 0.984 | 0.963 | 0.988 | 0.932 | 0.959 | 1 | 0.992 | 0.961 | 0.953 | 0.853 | 0.996 | 1 | 0.985 | 0.957 |
| O=c1oc2ccccc2c(O)c1C1CC(c2ccc(-c3ccc(Br)cc3)cc2)Cc2ccccc21 (stereo not given) | 0.966 | 0.91 | 0.335 (active) | 0.89 | 0.00883 (active) | 0.788 (active) | 0.86 | 0.647 (active) | 0.263 (active) | 0.911 | 0.856 | 0.998 | 1 | 0.567 (active) | 0.96 | 0.652 (active) | 0.714 (active) | 0.99 | 0.126 (active) | 0.00968 (active) |
| CCOC(=O)c1cn2nc(OP(=S)(OCC)OCC)cc2nc1C | 1.14 | 0.973 | 0.945 | 0.904 | 0.876 | 0.991 | 0.834 | 1.05 | 0.988 | 0.967 | 0.952 | 0.981 | 0.97 | 1.13 | 0.938 | 0.908 | 0.911 | 0.692 (active) | 0.662 (active) | 0.909 |
